# Test results taken from the supplement of paper PMC7556523.
# A number with no mark means an inactive call.
# Legend:
# [1] = system: Sporothrix brasiliensis CBS 133006; experiment: growth inhibition relative to untreated control; higher = more growth inhibition (more antifungal activity), active = 80 or more; extreme values may be limits of the assay; details: 1 µM; 48 h
# Procedure, shortened: (§1)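 Each value is the percent growth inhibition compared with cells left untreated. Reference isolates were grown as yeast-form cells in brain heart infusion broth with 2% glucose for 7 days at 36°C, then exposed at 1 x 10^5 CFU/ml to library compounds at a final 1 μM for 48 h at 35°C in 5% CO2. Growth was inspected visually under an inverted light microscope and quantified by spectrophotometric readings, with runs in quadruplicate.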
# [2] = system: Sporothrix schenckii ATCC 32286; experiment: as above; details: 1 µM; 48 h
# Procedure, shortened: as §1
Compound,growth inhibition [1],growth inhibition [2] [%]
O=C(Nc1ccnc(-c2cccnc2)n1)c1cc(C(F)(F)F)cc(C(F)(F)F)c1,2.5%,0
NCCC(O)C(=O)N[C@@H]1C[C@H](N)[C@@H](OC2O[C@H](CN)[C@@H](O)[C@H](O)[C@H]2O)[C@H](O)C1OC1O[C@H](CO)[C@@H](O)[C@H](N)[C@H]1O (some centres not stated),9.25%,1
Nc1cccnc1Nc1ccc(Cl)cc1,13.8%,0
Nc1ncc(Br)cc1-c1nc2cc(Cl)cnc2[nH]1,12%,19.2
O=C(Nc1ccccc1-c1nc2c(C(=O)O)cccc2o1)c1ccccc1,1%,0
CCc1ccc(S(=O)(=O)Nc2cc(CN3CCN(CCC(C)C)CC3)ccc2C)cc1,1.75%,21.2
c1ccc(Oc2ccc(-c3cc(N4CCOCC4)[nH]n3)cc2)cc1,4.25%,8
CNC(=O)c1cc(S(=O)(=O)N2CCN(c3ccccn3)CC2)cs1,0%,18.2
Cc1ccc2cc(C3NC(=O)c4ccccc4N3)c(Cl)nc2c1 (configuration not stated),8%,4
CC(C)C(Oc1cccc2ccccc12)C(=O)O (configuration not stated),23.2%,4.25
Cc1nn2c(=O)c3c([nH]c2c1-c1ccc(Cl)cc1)CCCC3,12.8%,15.8
O=C(c1ccc(NCCO)cc1)C1C[C@H]1c1ccc(Cl)cc1 (some centres not stated),2%,8.5
COc1ccc(Cn2cnc3c(-c4ccco4)nc(Cl)nc32)cc1,15.8%,17.8
Cc1nc(-c2ccccn2)nc(N(C)CCc2ccccc2)c1Cl,80.8% (active),34.8
CS(=O)(=O)N1CCC(Cn2nc(Cc3cccc4ccccc34)c3c(N)ncnc32)CC1,11.2%,22
Cc1cc(C)cc(COc2ccc3c(C)c(CCC(=O)O)c(=O)oc3c2C)c1,3.75%,1.5
O=C(c1ccco1)N(CCCn1ccnc1)c1nc2c(Cl)cccc2s1,6%,10.2
COC(=O)C1=C(C)NC(C)=C(C(=O)OC(C)C)C1c1cccc2nonc12 (configuration not stated),10.8%,11
N#Cc1ccc(-c2cnc(N)c(-c3ccc(C(N)=O)cc3)n2)cc1,3.75%,9
N=C(N)c1ccc(-c2cc(-c3ccccc3)on2)cc1,7%,10.5
CC1CCCN(C(=O)C(C)Nc2cc(Cl)ccc2N2CCOCC2)C1 (configuration not stated),11.5%,0.5
Cc1ccc(S(=O)(=O)Nc2ccc(CN3CCN(C(=O)c4cccc(C#N)c4)CC3)cc2)cc1,2%,0.5
COc1ccc(N(CCc2cccc(C)n2)C(C)=O)cc1,0%,1.25
Cc1ccc(Oc2ccc(NC(=O)CNc3ccccc3N3CCCC3=O)cc2)cc1,0%,0
Cc1cc(C(=O)Nc2ccc(-c3ccccc3)cc2)no1,1.75%,17
CC(=O)N1CCN(c2ccc(Oc3ccc(Cl)cc3O)cc2)CC1,3.5%,0.75

Compound,growth inhibition [1],growth inhibition [2] [%]
Cc1noc(C)c1C(=O)N1CCCC(c2[nH]c3c(C)cccc3c2-c2ccncc2)C1 (configuration not stated),7.5%,14
Nc1ccc2ncnc(Nc3ccc(OCc4cccc(F)c4)c(Cl)c3)c2c1,12.8%,8.25
Cc1ccc(NC(=O)c2cc(S(=O)(=O)NC(C)(C)C)ccc2C)nc1,4.25%,0
CC(=O)Nc1ccc(-c2noc(CC3CCCN(Cc4cccc(F)c4C)C3)n2)cc1 (configuration not stated),10.2%,0.5
c1ccc(Oc2ccc(-c3cc(CN4CCOCC4)[nH]n3)cc2)cc1,2.25%,5.75
N#Cc1ccc(-c2ccc(OCC(N)=O)cc2)cc1,19.2%,0
O=C(Nc1nc(-c2ccccn2)cs1)c1cncn1-c1ccccc1,17.5%,15.2
Cn1c(=O)c2c(S(C)(=O)=O)snc2n(C)c1=O,9%,13.2
O=C(c1ccc(F)cc1)N(CCNc1ccccc1)c1ccccc1,16.5%,12.2
COc1cc(C(F)(F)F)nc2ccc(C)c(N)c12,6.75%,14.5
O=C(NCc1ccoc1)N1CCN(Cc2ccc3c(c2)OCO3)CC1,7.5%,6.25
Cc1cc(OCC(=O)NCc2ccccc2)c2cc(Br)ccc2n1,10%,4
O=C(NC1=NCCS1)c1sc2cc(F)ccc2c1Cl,0.75%,0
CCC(Sc1nc2ccccc2o1)C(=O)Nc1nnc(C)s1 (configuration not stated),16%,3.25
COc1ccc(C2=NCCN2)cc1-c1cn(-c2cccc(C3=NCCN3)c2)nn1,12.8%,3
Cc1cccc(-c2nc(Nc3ccncn3)c3sccc3n2)n1,1%,9.75
CN(C)c1cc(NC(=O)Nc2ccccc2)c2ccccc2n1,0%,0.75
Cc1cc(C)n2nc(C(=O)Nc3cc(C(F)(F)F)ccc3N3CCOCC3)nc2n1,0.25%,12.5
CCCn1c(CNc2ccccc2O)nc2ccccc21,11.2%,13.2
Cc1ccc(S(=O)(=O)n2cc(-c3ccnc(N)c3)c3cc(Br)cnc32)cc1,0%,5.25
C[C@H](c1ccc2c(c1)CCCC2)N(C)c1ncc2c(N)nc(N)nc2n1,10%,0
CC(C)(C)n1nc(Cc2ccc(F)c(Cl)c2)c2c(N)ncnc21,14.2%,0
COc1cc(-c2cc(-c3ccc(S(C)(=O)=O)cc3)cnc2N)ccc1O,17.8%,19.8
COc1cccc(-n2nnnc2S(=O)(=O)Cc2ccccc2)c1,19%,6
CCCn1c(NC(=O)c2ccc3ccccc3n2)nc2ccccc21,3.5%,0
CCC(=O)Nc1ccccc1C(=O)Nc1ccccn1,0%,1.5

Compound,growth inhibition [1],growth inhibition [2] [%]
O=C(NCc1nnc2n1CCCCC2)c1ccc(-c2ccc(F)cc2)o1,11.2%,0
NCCCC(N)(C(=O)O)C(F)F (configuration not stated),13.5%,17.2
Nc1ncc(-c2ccc(C(F)(F)F)nc2)cc1-c1ccc(C(F)(F)F)nc1,18.2%,11
O=C(Nc1nc(-c2ccccn2)cs1)C1CC1c1ccccc1F (configuration not stated),9.5%,34.2
O=C(Nc1ccc(N2CCNCC2)cc1)c1ccn2ncc(-c3cccc(Cl)c3)c2n1,12%,14.5
COC(=O)c1cccc2oc(-c3cccc(OC)c3NC(=O)c3cc(-c4ccccc4)on3)nc12,7.5%,0
CC(C)(C)n1nc(-c2ccccc2)c2c(N)ncnc21,0%,9
O=C(COc1cccc(F)c1)Nc1nc(-c2ccccn2)cs1,22.5%,8.75
CC(=O)OCC1OC([S-])C(OC(C)=O)C(OC(C)=O)C1OC(C)=O.CCP(CC)CC.[Au+] (configuration not stated),25.5%,55
CCCCc1ccc(NC(=O)Nc2ccc(O[C@H]3CCCC[C@@H]3N(C)c3ccccc3)c(F)c2)cc1,0%,4.25
CC1(C)Cc2c(c(N3CCOCC3)nc3snc(Br)c23)CO1,4.5%,6.5
COc1ccccc1CNC(=O)c1cc(C2CC2)nc2c1cnn2C(C)C,27.8%,0
CC1=NN(c2nc3ccccc3s2)C(=O)C1Cc1cccc2ccccc12 (configuration not stated),17.2%,14.8
N#CCN(CCCCN1CCN(c2ccc(F)cc2)CC1)C(=O)OCc1ccccc1,11.2%,2.5
CNc1cc(C)nc(C2CN(C(=O)c3n[nH]c4ccccc34)CCO2)c1 (configuration not stated),5.75%,4.5
Cc1cc(C)n(-c2ccc(NC(=O)C3CCN(Cc4cnc(C)s4)CC3)cc2)n1,5.5%,1.25
O=C(C1CCCCC1)N1CC(=O)N2CCc3ccccc3C2C1 (configuration not stated),2.25%,10.2
COc1cc2ncnc(NC3CCN(Cc4ccccc4)CC3)c2cc1OC,8%,0
COc1ccc(-c2cncc3ccc(C(=O)NCCCn4ccnc4)nc23)cc1,16%,16.5
Cc1[nH]c2cc(F)cc(F)c2c(=O)c1-c1ccc(Oc2ccc(OC(F)(F)F)cc2)cc1,2.25%,9.5
c1ccc(-c2[nH]c3ccccc3c2C(c2ccccn2)N2CCCC2)cc1 (configuration not stated),4.25%,12.2
Cc1cccc(NC(=O)c2cc(S(=O)(=O)N(C)c3ccc(F)cc3)ccc2Cl)n1,4.25%,8.25
Cc1nc2ccccn2c1C(=O)NCc1ccc(Cl)cc1,14%,16
C[C@H](C(N)=O)N1CCCC[C@@H]1c1ccc(OCc2cccc(F)c2)cc1,0%,2
